In PubChem BioAssay AID1159580 (chemical genetic matrix, 2015):
The campaign covered roughly 5,500 compounds. About 2,000 (36%) were called active. Inconclusive results (about 18%) are left out. The list shows a part of the results. Unmarked numbers belong to inactive results. Cut-off read from the data, not from the text of the source: active = normalized growth mostly below about 0.91 (no sharp cut-off); inconclusive = no clear call, values can overlap the other calls; inactive = mostly above about 0.92.

Test: chemical genetic growth profiling, strain panel (AID 1159580);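 note: tested at 20 µM; growth read once vehicle control cultures reached saturation at 30 °C; 1 = growth at the plate median or of vehicle wells; lower values mean less growth of the strain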
Conditions: growth OD

Q: For `O=C(O)CSCC(=O)N1CCc2c([nH]c3ccccc23)C1C(F)(F)F` (stereo unspecified), which normalized growth (S. cerevisiae deletion strains, locus YAL013W, strain DEP1, active compounds read low) is on record?
A: Its normalized growth is 1.01.

Q: And the normalized growth (S. cerevisiae deletion strains, locus YBR229C, strain ROT2, active compounds read low)?
A: The normalized growth was 1.01.

Q: What about the normalized growth (S. cerevisiae deletion strains, locus YCL061C, strain MRC1, active compounds read low) of the same compound?
A: The normalized growth was 1.04.

Q: And the normalized growth (S. cerevisiae deletion strains, locus YDL101C, strain DUN1, active compounds read low)?
A: Its normalized growth is 1.01.

Q: And the normalized growth (S. cerevisiae deletion strains, locus YDL134C, strain PPH21, active compounds read low)?
A: The normalized growth was 1.

Q: And the normalized growth (S. cerevisiae deletion strains, locus YDR150W, strain NUM1, active compounds read low)?
A: The normalized growth was 0.936.

Q: And the normalized growth (S. cerevisiae deletion strains, locus YEL061C, strain CIN8, active compounds read low)?
A: The normalized growth was 0.997.

Q: What about the normalized growth (S. cerevisiae deletion strains, locus YGR078C, strain PAC10, active compounds read low) of the same compound?
A: The normalized growth was 1.05.

Q: What about the normalized growth (S. cerevisiae deletion strains, locus YHR030C, strain SLT2, active compounds read low) of the same compound?
A: Its normalized growth is 1.16.

Q: And the normalized growth (S. cerevisiae deletion strains, locus YHR087W, strain rtc3, active compounds read low)?
A: Its normalized growth is 1.

Q: What about the normalized growth (S. cerevisiae deletion strains, locus YJR043C, strain POL32, active compounds read low) of the same compound?
A: Its normalized growth is 1.02.

Q: And the normalized growth (S. cerevisiae deletion strains, locus YJR075W, strain HOC1, active compounds read low)?
A: Its normalized growth is 1.03.

Q: And the normalized growth (S. cerevisiae deletion strains, locus YKL190W, strain CNB1, active compounds read low)?
A: Its normalized growth is 1.

Q: And the normalized growth (S. cerevisiae deletion strains, locus YLR039C, strain RIC1, active compounds read low)?
A: Its normalized growth is 1.04.

Q: What about the normalized growth (S. cerevisiae deletion strains, locus YLR058C, strain SHM2 (second series), active compounds read low) of the same compound?
A: The normalized growth was 1.02.

Q: What about the normalized growth (S. cerevisiae deletion strains, locus YLR085C, strain ARP6, active compounds read low) of the same compound?
A: The normalized growth was 1.09.

Q: And the normalized growth (S. cerevisiae deletion strains, locus YLR262C, strain YPT6, active compounds read low)?
A: Its normalized growth is 1.01.

Q: And the normalized growth (S. cerevisiae deletion strains, locus YML094W, strain GIM5, active compounds read low)?
A: Its normalized growth is 1.

Q: And the normalized growth (S. cerevisiae deletion strains, locus YMR219W, strain ESC1, active compounds read low)?
A: The normalized growth was 1.02.

Q: What about the normalized growth (S. cerevisiae deletion strains, locus YMR263W, strain SAP30, active compounds read low) of the same compound?
A: Its normalized growth is 1.02.

Q: And the normalized growth (S. cerevisiae deletion strains, locus YMR307W, strain GAS1, active compounds read low)?
A: The normalized growth was 1.1.

Q: And the normalized growth (S. cerevisiae deletion strains, locus YNL128W, strain TEP1, active compounds read low)?
A: Its normalized growth is 0.987.

Q: What about the normalized growth (S. cerevisiae deletion strains, locus YNL153C, strain GIM3, active compounds read low) of the same compound?
A: Its normalized growth is 1.01.

Q: And the normalized growth (S. cerevisiae deletion strains, locus YNL298W, strain CLA4 (second series), active compounds read low)?
A: Its normalized growth is 1.05.

Q: What about the normalized growth (S. cerevisiae deletion strains, locus YNL322C, strain KRE1, active compounds read low) of the same compound?
A: Its normalized growth is 1.02.

Q: And the normalized growth (S. cerevisiae deletion strains, locus YNR030W, strain Alg12, active compounds read low)?
A: Its normalized growth is 1.02.

Q: And the normalized growth (S. cerevisiae deletion strains, locus YOL006C, strain TOP1, active compounds read low)?
A: Its normalized growth is 1.11.

Q: What about the normalized growth (S. cerevisiae deletion strains, locus YPL055C, strain LGE1, active compounds read low) of the same compound?
A: Its normalized growth is 0.991.

Q: And the normalized growth (S. cerevisiae deletion strains, locus YPL241C, strain CIN2, active compounds read low)?
A: Its normalized growth is 1.22 [resistant] (active).

Q: What about the normalized growth (S. cerevisiae deletion strains, locus YPR135W, strain CTF4, active compounds read low) of the same compound?
A: The normalized growth was 1.06.

Q: What about the normalized growth (S. cerevisiae strains, strain wild type, active compounds read low) of the same compound?
A: The normalized growth was 0.993.
